Measurements reported in PubChem BioAssay AID1554 (Broad Institute, 2009).
The whole screen tested about 300,000 compounds, of which about 520 (0.17%) were called active. No stated cut-off is given here; in the data, active means inhibition above about 50%; inconclusive means no clear call, values can overlap the other calls; inactive means below that. Many of the other results were omitted from the sample, so actives are more common in it than they were.

assay: PubChem AID 1554; details: BJeLR (HRASV12) viability, CellTiter-Glo ATP luminescence, 48 h; active compounds read high; concentration not given here

| Structure (SMILES) | inhibition |
| --- | --- |
| Cc1cccc(NC(=O)/C=C/c2ccc3c(c2)OCO3)n1 | -11.7% (inactive) |
| COc1ccc(C(=O)N[C@H](C(=O)NCc2ccccc2)C(C)C)cc1 | -8.87% (inactive) |
| CCN(CC)CCCN=C(N)N | -2.78% (inactive) |
| COC(=O)c1c(C(=O)OC)c(-c2cccc(C)c2)n2c1CS(=O)C2 (stereo not drawn) | 0.411% (inactive) |
| COC(=O)c1ccc(OCC(O)CN(CCO)CC(O)Cn2ccc3ccccc32)cc1 (stereo not drawn) | 1.45% (inactive) |
| CCCc1cc(=O)[nH]c(SCC(=O)c2c(N)n(CC(C)C)c(=O)n(C)c2=O)n1 | 63.2% (active) |
| Oc1ccc2ccccc2c1N=Nc1nccs1 | 77.1% (active) |
| CC[C@H]1CC2CN3CCc4c([nH]c5ccccc45)C(C(=O)OC)(C2)C13 (stereo partly drawn) | 2.65% (inactive) |
| O=C(NCc1ccco1)c1ccc(NS(=O)(=O)c2cccc([N+](=O)[O-])c2)cc1 | 5.53% (inactive) |
| CC[C@]1(O)C[C@@H]2CN(CCc3c([nH]c4ccccc34)[C@@](C(=O)OC)(c3cc4c(cc3OC)N(C)[C@H]3[C@@](O)(C(=O)OC)[C@H](OC(C)=O)[C@]5(CC)C=CCN6CC[C@]43[C@@H]65)C2)C1 | 69.1% (active) |
| CC(C)(C)SCCSC1=CC(=O)CC(c2ccccc2)C1 (stereo not drawn) | 7.66% (inactive) |
| COc1ccc(S(=O)(=O)N2CCOCC2)cc1NC(=O)COc1ccccc1 | -1.51% (inactive) |
| CC(C)Cn1c(=O)c2ccccc2n2c(CCC(=O)NCc3ccccn3)nnc12 | -6.38% (inactive) |
| CCOC(=O)c1cc2cc3ccccc3cc2oc1=O | -11.8% (inactive) |
| COCCNS(=O)(=O)c1cc(Br)ccc1OC | -2.67% (inactive) |
| C=CCn1c(SCC(=O)c2ccc(Br)cc2)nnc1C(C)NC(=O)Cc1ccc(OC)cc1 (stereo not drawn) | 2.52% (inactive) |
| COc1cc2c(C(=O)N(C)c3cc(Cl)ccc3OC)cn(C)c(=O)c2cc1OC | -4.19% (inactive) |
| Cc1ccc(Nc2cc(C)nc3c(C)ccc([N+](=O)[O-])c23)cc1 | -0.482% (inactive) |
| Cn1cc(CCC(=O)N2CCCC(C(=O)c3ccc(C(C)(C)C)cc3)C2)cn1 (stereo not drawn) | -7.89% (inactive) |
| COC(=O)CN1C(=O)C(C)(C)Oc2ccc(C(=O)Nc3cccc(OC)c3)cc21 | -4.31% (inactive) |
| CCOC(=O)c1c(C)[nH]c2c1-c1ccccc1C(=O)C2=O | 74.1% (active) |
| COCCNC(=S)N1CCN(C)CC1 | 6.68% (inactive) |

| Structure (SMILES) | inhibition |
| --- | --- |
| CCOC(=O)COc1ccc([N+](=O)[O-])cc1 | -3.89% (inactive) |
| COc1ccc(C(CCN(Cc2ccc(OC)c(OC)c2)C(=O)CCl)c2ccccc2)cc1 (stereo not drawn) | 85.3% (active) |
| CCCCCC(O)(CCN1CCCCC1)c1ccccc1 (stereo not drawn) | -2.94% (inactive) |
| COc1cccc(-c2cc(C(=O)N3CCN(c4ccccc4OC)CC3)no2)c1 | -5.2% (inactive) |
| CC1(C)CC(=O)C(C=NCCN2CCN(C(=S)Nc3cccc(Cl)c3)CC2)=C(O)C1 | 8.42% (inactive) |
| CC12C(=O)N(n3cnnc3)C(=O)C1C1C=CC2C1 (stereo not drawn) | 6.14% (inactive) |
| COc1cc(CN2CCN(Cc3ccc(C)cc3)CC2)c([N+](=O)[O-])cc1OC | 1.71% (inactive) |
| COc1cccc(C(=O)Nc2ccc(N3CCN(C(=O)c4ccco4)CC3)cc2)c1 | 11.7% (inactive) |
| COc1cc(NC(=O)CSC(=S)N2CCCC2)c(OC)cc1Cl | -1.51% (inactive) |
| Cc1ccc(CNC(=O)c2cccnc2Cl)cc1 | 1.72% (inactive) |
| COc1ccc(S(=O)(=O)N2CCCCCC2)cc1C(=O)N(C)Cc1cccc(OC)c1OC | -3.35% (inactive) |
| Cc1c(C(=O)N(Cc2ccccc2)Cc2cccnc2)cnn1-c1ccc(F)cc1 | -6% (inactive) |
| Cc1cc([N+](=O)[O-])nn1Cc1ccc(F)cc1 | 7.4% (inactive) |
| OCCn1c(-c2ccccc2)csc1=Nc1ccccc1 | 3.02% (inactive) |
| CC(=O)NCCc1ccc(S(=O)(=O)N(C)C2CCS(=O)(=O)C2)cc1 (stereo not drawn) | 7.45% (inactive) |
| O=c1c(Cl)c(NC2CC2)cnn1-c1ccccc1 | -3.03% (inactive) |
| O=C(Nc1ccc(Cl)cc1)/C(=C1\CCCN1)[N+](=O)[O-] | -2.59% (inactive) |
| CCCc1cc(=O)[nH]c(SCC(=O)OCc2ccccc2)n1 | -0.726% (inactive) |
| Cc1ccc(S(=O)(=O)N2CCCC2C(=O)OCc2nc3sc(C)c(C)c3c(=O)[nH]2)cc1 (stereo not drawn) | 2% (inactive) |
| CN(c1ccccc1)S(=O)(=O)c1cccc(C(=O)NNC(=O)c2ccncc2)c1 | -13.6% (inactive) |
| COc1ccccc1N1CCN(C(=O)c2cc(=O)c3cc(C)cc(C)c3o2)CC1 | 58.9% (active) |
| COc1cc(NS(=O)(=O)c2ccc(NC(=S)NC(=O)c3ccc(Br)cc3)cc2)ncn1 | -4.7% (inactive) |

| Structure (SMILES) | inhibition |
| --- | --- |
| CC(OC(=O)CN1C(=O)C2CCCCC2C1=O)C(=O)Nc1ncc(Cl)cc1Cl (stereo not drawn) | 6.26% (inactive) |
| CCCOc1ccc(C(=O)C(CCC(CNCC)C(=O)c2ccc(OCCC)cc2)CNCC)cc1 (stereo not drawn) | 137% (active) |
| CC1CN(C2CCN(C(=O)COc3ccccc3)CC2)CC(C)O1 (stereo not drawn) | -0.241% (inactive) |
| O=C(CCC(=O)n1ncc2ccccc21)NCc1ccccc1Cl | 2.75% (inactive) |
| Cc1ccc(NC(=O)c2cnc(SCC(=O)NCC3CCCO3)n(C)c2=O)cc1 (stereo not drawn) | 1.95% (inactive) |
| COc1ccccc1CCC(=O)OCC(=O)N1CCN(S(=O)(=O)c2ccc(C)cc2C)CC1 | -5.89% (inactive) |
| O=C(NCCOc1cccnc1)c1ccc(OC2CCN(Cc3ccccn3)CC2)cc1 | 113% (active) |
| N#Cc1c(-c2cccs2)nc(SCC(=O)c2ccc(Br)cc2)[nH]c1=O | -2.63% (inactive) |
| Cc1ccccc1NC(=O)c1nn(-c2ccc(F)c(F)c2)ccc1=O | -12.5% (inactive) |
| CC(C)CNC(=S)NC(=O)c1ccc(Cl)cc1 | -11.5% (inactive) |
| CCN1C(=O)[C@@H]2[C@@H](c3ccc(-c4ccccc4)cc3)N3CCCC[C@@]3(C(=O)OC)[C@@H]2C1=O | 6.3% (inactive) |
| COc1cc([N+](=O)[O-])ccc1NC(=S)N1CCN(c2ccccn2)CC1 | -1.41% (inactive) |
| CCOc1ccc(OCCSc2nc3ccccc3n2CC(=O)O)cc1 | -3.19% (inactive) |
| CCOC(=O)C1=C(CSc2nnnn2C)N(C)C(=O)NC1c1ccccc1 (stereo not drawn) | 0.916% (inactive) |
| Nc1ccc(-n2nncc2-c2ccco2)cc1 | 11.6% (inactive) |
| O=C(c1cc(-c2ccc(Cl)s2)nc2ccccc12)N1CCOCC1 | -8.28% (inactive) |
| C=CCc1c(C)nc2cc(-c3ccccc3)[nH]n2c1=O | 2.64% (inactive) |
| Cc1ccc(CSCCNC(=O)CN(c2ccc(F)cc2)S(C)(=O)=O)cc1 | -8.45% (inactive) |
| COc1ccccc1NC(=O)c1cc(N2C(=O)C3C4CCC(C4)C3C2=O)ccc1Cl (stereo not drawn) | -10.4% (inactive) |
| COc1ccc(C2=NOC(Cn3nc(C(=O)NCc4ccc5c(c4)OCO5)cc3-c3ccccc3)C2)cc1 (stereo not drawn) | 8.13% (inactive) |
| Nc1nc(-c2sc3nc4c(cc3c2N)CCCC4)nc(N2CCOCC2)n1 | -1.17% (inactive) |
| CSc1n[nH]c(=S)n1N | 6.98% (inactive) |

| Structure (SMILES) | inhibition |
| --- | --- |
| CN(C)CCN(Cc1ccccc1)S(=O)(=O)c1csc(C(N)=O)c1 | 7.25% (inactive) |
| CCOC(=O)c1c(C)nc(-c2ccccc2)nc1NC(=O)C(C)C | -1.6% (inactive) |
| Brc1ccc2ncnc(NCc3cccnc3)c2c1 | 4.75% (inactive) |
| Cc1cccc(-n2ncc(Cl)c(Cl)c2=O)c1 | 90.5% (active) |
| NC(=O)C1CC(=O)N(c2ccc(OCC(=O)NCc3ccccc3)cc2)C1 (stereo not drawn) | -5.85% (inactive) |
| O=c1[nH]snc1-c1c(Cl)cccc1Cl | 1.3% (inactive) |
| CSCCC(NC(=O)COc1ccccc1)C(=O)OCCOc1ccc(F)cc1 (stereo not drawn) | -6.51% (inactive) |
| CCOC(=O)C1CCN(S(=O)(=O)c2ccc3c(c2)N(C(C)=O)CCO3)CC1 | 6.7% (inactive) |
| Brc1ccc2c(c1)[C@H]1OCC[C@H]1[C@@H](c1cccs1)N2 | 10.2% (inactive) |
| CCOc1ccc(C(CC(=O)O)NC(=O)C23CC4CC(CC(C4)C2)C3)cc1OC (stereo not drawn) | 8.09% (inactive) |
| COc1ccccc1N1CCN(C(=O)c2cc(=O)c3cc(C)ccc3o2)CC1 | 8.05% (inactive) |
| COc1ccccc1N(C(=O)Cn1nnc2ccccc21)C(C(=O)NCc1ccco1)c1ccc(C)o1 (stereo not drawn) | -3.41% (inactive) |
| CC(C)(C)c1cc(NC(=O)NN2CCOCC2)nn1-c1c(Cl)cc(Cl)cc1Cl | -1.25% (inactive) |
| CCCCCN1CC(O)=C(c2ccccc2)C1=N | -8.91% (inactive) |
| COc1ccc(C(C(O)C(=O)c2c[nH]c3ccccc23)N2CCN(c3ccccc3)CC2)cc1 (stereo not drawn) | 0.745% (inactive) |
| CC(NC(=O)CCCC1CCCCC1)c1ccc(S(N)(=O)=O)cc1 (stereo not drawn) | 10.8% (inactive) |
| CCOc1ccc(C(C)=O)cc1CSc1nnc(-c2ccncc2)n1CCOC | -17.6% (inactive) |
| CC(C)CN(C(=O)c1cccc(S(=O)(=O)N2CCCCC2)c1)C1CCS(=O)(=O)C1 (stereo not drawn) | 2.4% (inactive) |
| O=C(CCC(=O)NNc1nc2ccccc2c2nc(-c3ccccc3)nn12)NCCCN1CCCC1=O | 0.872% (inactive) |
| CNS(=O)(=O)c1cccc(C(=O)NC2CCCc3ccccc32)c1 (stereo not drawn) | -3.04% (inactive) |
| CCOC(=O)C1=C(c2ccc(OC)cc2)C(=O)c2ccccc2C1=O | 110% (active) |
| CC(C)Cc1nnc(NC(=O)CN2C(=O)NC3(CCCCC3)C2=O)s1 | 4.35% (inactive) |
